Screening data deposited in PubChem by National Center for Advancing Translational Sciences (NCATS).
A selection: hits, their analogues and other compounds. The true share with any hit is near 5.3%.
Tau fluor cs: counter-screen for tau fibril formation inhibitors; tau K18 P301L Alexa594 fluorescence, heparin fibrillization; Potency, µM (titrated, usually from 57.7 µM), without a hit: at the top dose activity change, negative = decrease; 280,000 tested, 0.93% active; further: potency means the concentration at half of the fitted maximal effect; nearly all actives have a fitted effect of over 55% in size
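Human K18 P301L tau (15 uM unlabeled plus 0.24 uM Alexa 594-labeled, final) in 100 mM sodium acetate pH 7 was mixed with compound and 20 uM heparin and incubated 6 hr at 37 C.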
JMJD2E inh: JMJD2E (human) inhibition; Potency, µM (series often up to 57.1 µM), inactives show at the highest dose activity change, negative = inhibition, hits mostly inhibitors; JMJD2E catalytic domain, FDH-coupled NADH fluorescence (FDH is formaldehyde dehydrogenase); B2RXH2; AID 2147; 230,000 tested, 1.6% active; active means well fitted inhibition curve with a large enough effect, not every such curve was filed as active; inconclusive means small, poorly fitted or top-dose-only effect, or another doubt; inactive means no such curve, though single readings can be large or run the other way;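 further: potency means the concentration at half of the fitted maximal effect; 0% = wells with enzyme and -100% = buffer wells without enzyme; nearly all actives have a fitted effect of over 50% in size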
Target sequence (B2RXH2 1-337 limits assumed): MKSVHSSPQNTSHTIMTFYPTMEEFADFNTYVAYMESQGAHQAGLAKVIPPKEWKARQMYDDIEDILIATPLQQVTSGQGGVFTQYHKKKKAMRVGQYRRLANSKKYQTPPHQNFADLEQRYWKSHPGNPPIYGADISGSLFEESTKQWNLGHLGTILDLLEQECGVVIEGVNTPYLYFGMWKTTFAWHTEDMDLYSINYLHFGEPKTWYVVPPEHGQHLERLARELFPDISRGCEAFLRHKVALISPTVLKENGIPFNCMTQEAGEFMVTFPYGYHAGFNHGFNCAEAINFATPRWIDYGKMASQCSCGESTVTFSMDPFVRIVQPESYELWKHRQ
Sfp inh: Sfp phosphopantetheinyl transferase inhibition; 310,000 tested, 3.5% active; Q9F4F7; Potency, µM, inactives show largest response in the series, negative = inhibition, actives largely listed as inhibitors; Biochemical Sfp PPTase activity, qHTS;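 further: the enzyme is Sfp with the accession as filed and its product quenches rhodamine fluorescence; potency means the concentration at half of the fitted maximal effect; 0% = enzyme reaction without inhibitor and -100% = no enzyme wells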
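Buffer: 50 mM Hepes-Na pH 7.6, 10 mM MgCl2, 0.01% Nonidet P-40, 0.01% BSA. Enzyme 15 nM, pre-exposed to compound 15 min; substrates then added and fluorescence change tracked over 30 min.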
Tau FP inhib: tau fibrillization inhibition (FP); Potency, µM (highest dose often 57.7 µM), inactives show at the top dose activity, negative = inhibition, actives largely listed as inhibitors; P10636; 280,000 tested, 0.39% active; K18 P301L tau heparin fibrillization, Alexa594 FP, 6 h; further: potency means the concentration at half of the fitted maximal effect; nearly all actives have a fitted effect of over 55% in size
Target sequence (P10636 561-689 P618L limits assumed): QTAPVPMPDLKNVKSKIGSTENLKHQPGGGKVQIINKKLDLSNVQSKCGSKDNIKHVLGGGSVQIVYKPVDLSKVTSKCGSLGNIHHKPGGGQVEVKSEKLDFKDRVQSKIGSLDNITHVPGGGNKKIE
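Human K18 P301L fragment (15 uM unlabeled plus 0.24 uM Alexa 594-labeled) in 100 mM sodium acetate pH 7 with compound, aggregation induced by 20 uM heparin for 6 hr at 37 C. ThT (30 uM) added for 1 hr, then Alexa 594 FP read.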
Coupling enz: counter-screen for Giardia aldolase inhibitors: coupling enzyme system | coupling enzyme system counterscreen, AmpLite Red fluorescence | activity change, negative = inhibition, % at 58.2 µM, hits read low | 290,000 tested, 0.67% active | AID 2472; in the data active means activity change below about -30%
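Activity here indicates interference with the coupling reaction, not aldolase inhibition. Compounds at 57.5 uM final met coupling enzymes for 10 min at RT; substrate and AmpLite Red detection followed, with a 525/598 nm fluorescence read after 20 min.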
Tau fibril ThT: tau fibrillization inhibition (ThT binding); P10636; recombinant tau K18 P301L (four-repeat tau fragment), heparin-induced fibrillization, ThT fluorescence; Potency, µM (series often up to 57.4 µM), for inactives: top-dose activity, negative = inhibition, actives largely listed as inhibitors; 270,000 tested, 2.1% active; AID 1460; further: potency means the concentration at half of the fitted maximal effect; nearly all actives have a fitted effect of over 55% in size
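Aggregation was driven by heparin (20 uM final) acting on recombinant tau […] bearing P301L in 100 mM sodium acetate pH 7; fibrils were detected with Thioflavin T.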
The depositor's hits bear a star; ? = inconclusive; / = no result given; [ ] = another dose, or the depositor's remark. Unless noted, the call rests on the fitted dose curve; in most records, active means well fitted curve in the direction sought with a large enough effect; inconclusive means small, poorly fitted or top-dose-only effect, or another doubt; inactive means no such curve, though single readings can be large; an effect the other way counts as inactive or inconclusive. Unless noted, on the % scale 0 is the no-effect control and ±100 the full control effect.

SMILES | Tau fluor cs | JMJD2E inh | Sfp inh | Tau FP inhib | Coupling enz | Tau fibril ThT
Oc1[nH]c2ccccc2c1N=Nc1cccc(Cl)c1 | / | / | 2% | / | 1 | /
O=C1c2ccc3c4c(ccc(c24)C(=O)N1CCCCO)C(=O)N(CCCCO)C3=O | -19% | ? | 15% | -1% | -40* | -13%
CCc1ccc(C2Sc3ccccc3NC3=C2C(=O)c2ccccc23)cc1 (centres undefined) | 2.5µM*[quencher] | / | / | ? | / | ?
CCc1c(C)sc(NC(=O)Cn2nc(C)c([N+](=O)[O-])c2C)c1C(N)=O | -10% | -5% | 11µM* | ? | -1 | ?
Cc1cc(SCC(=O)NC(=O)NCc2ccco2)nc2ccccc12 | -20% | 1% | 25µM* | -3% | -1 | ?
CC1(O)/C=C\C=C(\CO)C2CC(C)(C)C2(O)CC1 (centres undefined) | -21% | -4% | -1% | -4% | -1 | -17%
O=C(C[n+]1cc(-c2ccc(Cl)cc2)n2c1CCC2)Nc1nc(-c2ccc(F)cc2)cs1 | -26% | 1% | 45µM* | -14% | -1 | ?
O=C(O)c1ccc(Nc2nc(-c3cccnc3)cs2)cc1 | / | / | 89µM* | / | 1 | /
c1ccc(Cn2nnc3ccccc32)cc1 | / | / | 23% | / | -4 | /
O=C1CCC=C1C(O)c1ccc(Cl)cc1 (centres undefined) | 2% | 7% | -8% | 3% | 0 | 5%
Cc1cccc(-n2c(-c3ccco3)n[nH]c2=S)c1 | -3% | ? | -15% | 9% | -5 | -12%
CCOc1ccc(NC(=S)N(CCc2c(C)[nH]c3ccc(C)cc23)Cc2ccco2)cc1 | ? | -6% | 9% | 0% | -4 | ?
C/C(=N\Nc1nc2ccccc2s1)c1ccc(Br)s1 | 11µM*[quencher] | -3% | 9% | ? | -1 | ?
O=C(Nc1ccccc1F)Nc1ccccc1F | -4% | 3% | 21% | -2% | 0 | 1%
Nc1nc(Nc2ccccc2)nc(NCc2ccco2)c1[N+](=O)[O-] | 13µM*[quencher] | -1% | -15% | ? | 0 | ?
CCCOC(=O)c1ccc(Oc2cn[nH]c2-c2ccc(OCC)cc2O)cc1 | 8.9µM*[quencher] | -7% | 26% | ? | -5 | -8%
CCCCNC1=CC(=O)C(=O)c2ccccc21 | 2%[2.34 µM] | -5% | 12% | -5%[2.34 µM] | 0 | 1%
Cc1ccc(S(=O)(=O)N2C(=O)C(C)SC2=Nc2ccccc2)cc1 (centres undefined) | -1% | 2% | -15% | -5% | -4 | -5%
CCNc1ncc2ncc(=O)n(CCOC)c2n1 | / | / | 6% | / | 4 | /
COc1ccc(N2CCN(C(=O)C(C)n3nc(C)c4sc5ccccc5c4c3=O)CC2)cc1 (centres undefined) | -30% | / | / | -11% | / | ?
COc1ccc(-c2nc(SCC(=O)Nc3ccc4c(c3)OCO4)c(-c3ccc(OC)cc3)[nH]2)cc1 | ? | / | / | 3% | / | -10%
Cc1cc(C)cc(-n2c(C)cc(C=C(C#N)C#N)c2C)c1 | -4% | 8% | 15% | -11% | 2 | ?
Cc1cc2cc3c(cc2nc1SCc1ccccn1)OCCO3 | -7% | 4% | 5% | -2% | -1 | -10%
CC(=O)c1ccc(NC(=O)CSc2nc(=O)n(Cc3ccccn3)c3c2CCC3)cc1 | 3% | / | / | -7% | / | -3%
CCOC(=O)c1c(C)c(-c2ccccc2)n(CC(=O)NCCc2cccc(C)c2)c1C | -1% | / | / | 6% | / | -4%
SMILES | Tau fluor cs | JMJD2E inh | Sfp inh | Tau FP inhib | Coupling enz | Tau fibril ThT
Cc1ccc2c(c1)C=CC(C)(C)S2=O (centres undefined) | 2% | 3% | 8% | -3% | 4 | 0%
O=C(CSc1ncnc2nc[nH]c12)c1ccc(Cl)cc1 | / | / | 50µM* | / | 0 | /
CC(C)C[C@H](NC(=O)[C@H](CC(C)C)NC(=O)[C@@H](Cc1c[nH]c2ccccc12)NC(=O)[C@H](Cc1ccccc1)NC(=O)[C@@H](Cc1c[nH]c2ccccc12)NC(=O)[C@H](CCC(N)=O)NC(=O)[C@H](CCC(N)=O)NC(=O)[C@@H]1CCCN1C(=O)[C@H](CCCCN)NC(=O)[C@@H]1CCCN1C(=O)[C@@H](CCCNC(=N)N)NC(=O)[C@@H]1CCCN1C(=O)CNC(=O)[C@H](CC(C)C)NC(=O)[C@H](CC(C)C)NC(=O)[C@H](Cc1ccc(O)cc1)NC(=O)CNC(=O)[C@H](C)NC(=O)[C@H](CO)NC(=O)[C@H](CC(N)=O)NC(=O)[C@H](CC(C)C)NC(=O)[C@@H](NC(=O)[C@H](Cc1c[nH]c2ccccc12)NC(=O)CN)[C@@H](C)O)C(N)=O | / | / | -27% | / | 5 | /
CN1CCSc2ccc(C(=O)Nc3cccc(F)c3)cc21 | 22µM*[quencher] | ? | -25% | ? | -12 | ?
Cc1cccc(Cn2c(=O)n(-c3cc(C)cc(C)c3)c(=O)c3oc4ccccc4c32)c1 | 0% | / | / | -3% | / | 0%
Cc1cccc(CN2C(=O)/C(=C\c3ccc(C(=O)NCCCN4CCN(C)CC4)cc3)Oc3ccccc32)c1 | / | / | 50µM* | / | 5 | /
COc1cccc(CNC(=O)c2sc3nc4n(c(=O)c3c2C)CCC4)c1 | -7% | / | / | -1% | / | -5%
C=CCCCCCCCCCCCC(O)CC(O)CO (centres undefined) (tested in a mixture with another compound) | -12% | 6% | 17% | 4% | 5 | -4%
CCN(C(=O)Cn1c(=O)n(Cc2ccccc2)c(=O)c2c1c1cc(OC)ccc1n2C)c1ccccc1 | -5% | / | / | 0% | / | 3%
C[C@@H](C[C@H](N)C(=O)O)C(=O)O | -6% | / | 79µM* | -8% | / | 4%
COC(=O)c1c(NC(=O)Cn2cnc([N+](=O)[O-])n2)sc2c1CCC(C)C2 (centres undefined) | 0% | -2% | 32µM* | 3% | -13 | 3%
COc1ccc2c(Cl)c(C(=O)N/N=C/c3ccc4c(c3)OCO4)sc2c1 | -21% | ? | ? | -11% | 5 | ?
Cc1nnc(N/N=C/c2ccccc2O)n1N | -12% | -27% | 18% | ? | -31* | ?
Cc1nc2ncccn2c1-c1csc(NCc2ccco2)n1 | 0% | 7% | 8.9µM* | 3% | -2 | 3%
CCn1c(N)c(C(=O)NCc2cccnc2)sc1=S | -2% | -8% | -13% | -2% | -2 | -10%
CCC12CN3CC(CC)(CN(C1)C3c1cc(Br)ccc1OC)C2=O (centres undefined) | -3% | / | / | 7% | / | 5%
O=C(OCn1ncc(Cl)c(Cl)c1=O)c1cccc(C(F)(F)F)c1 | -3% | 3% | 13% | 6% | 6 | 3%
CCCCc1nc(N2CCN(C(=O)c3ccco3)CC2)c(C#N)c2c1CCCC2 | / | / | 45µM* | / | / | /
COC(=O)c1ccc2c(c1)C(C)(C)C(/C=C/c1ccccc1O)=[N+]2C | 25µM*[fluorescent] | ? | 11µM* | ? | 6 | 10µM*
CCCN1C(=O)/C(=C/c2nc3ccccc3c(=O)[nH]2)c2ccccc21 | -2% | ? | -31% | 7% | 2 | ?
CN(CC(=O)Nc1cccc(C(F)(F)F)c1)S(=O)(=O)c1ccc2[nH]c3c(c2c1)CCCC3 | 25µM*[quencher] | / | / | ? | / | -8%
Cc1cc(C(=O)NNC(=O)CCCCC(=O)NNC(=O)c2cc(C)[nH]n2)n[nH]1 | 2% | -4% | 79µM* | 0% | 0 | -10%
COc1ccc(-c2cc(=O)[nH][nH]2)cc1 | -27% | ? | -11% | ? | -5 | 2.2µM*
Cc1oc2c(cc(NS(=O)(=O)c3ccc(F)cc3)c3ccccc32)c1C(=O)O | / | / | 3% | / | -31* | /
Cc1ccc(C(=O)N(Cc2ccco2)Cc2ccco2)cc1 | -5% | / | / | 3% | / | -4%
NC(Cc1c[nH]c2ccc(OCc3ccccc3)cc12)C(=O)O (centres undefined) | / | / | -11% | / | 0 | /
N#Cc1cccc(-c2nccc(-n3ccnc3)n2)c1 | / | / | 50µM* | / | -1 | /
